Experimental data taken from PubChem BioAssay (NCI).
Compounds without any hit were thinned out: in the full panel of roughly 83,000, 20% have a hit.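 For each line, cells grew in 96-well plates with the test compound present at a single concentration for 48 hours.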 A number with no mark means an inactive call. The source made the active and inactive calls. Rule for the calls: active = growth percent below 10; inactive = the rest.

Each molecule was assayed on ACHN renal (assay: NCI-60 one-dose screen, 48 h (100 = growth as untreated, 0 = no growth, -100 = all killed)). Settings: 10 µM.

| Compound | growth |
| --- | --- |
| COc1cccc(/C=C2\N=C(C)N(CCc3ccc(S(N)(=O)=O)cc3)C2=O)c1 | 107% |
| CN(C)c1ccc(/C=C/C(=O)c2ccc(NC(=O)CN3C(=O)NC(C)(c4ccccc4)C3=O)cc2)cc1 (centres undefined) | 59.8% |
| O=C(O)CCCCCCCCCCN1C(=O)/C(=C/c2cnc(-c3ccccc3)s2)SC1=S | 70.3% |
| COc1ccc(-c2ccc(/C=N/NC(=O)c3[nH]c4ccc(Br)cc4c3-c3ccccc3)s2)cc1 | 106% |
| O=C1N/C(=N\c2nccs2)S/C1=C\c1cccs1 | 17.1% |
| O=C(CNc1nc(-c2ccccc2)cs1)Nc1ccccc1 | -27.4% (active) |
| COc1cc2c3c(n(CCCNC(C)C)c(=O)c2cc1OC)-c1nc2c(cc1C3=O)OCO2 | 4.04% (active) |
| Cc1cccc(-c2nc(Nc3ccccc3C(=O)O)c3ccccc3n2)c1 | 36.4% |
| Oc1ccc(/C=C2\CCCc3cc4ccc(O)cc4[o+]c32)c(O)c1 | 29.3% |
| N#Cc1ccc(-c2nn(-c3ccc(C(=O)O)cc3)cc2CNc2ccc(Cl)cc2)cc1 | 74.6% |
| COc1ccc2nc(Cl)c(-c3cc(-c4ccccc4)nc(=S)[nH]3)cc2c1 | 51.3% |
| Cc1ccc(NC(=O)c2ccc(-n3c(=O)[nH]c4ccccc4c3=O)cc2)cc1 | 68.3% |
| Nc1nc(Nc2ccc(Cl)cc2)n(Cc2cccc(Br)c2)n1 | 1.49% (active) |
| O=C(CN1CCN(c2ncnc3c2cnn3-c2ccccc2)CC1)Nc1nncs1 | -87.5% (active) |
| O=c1c2ccccc2nc(COc2ccccc2)n1/N=C/c1ccc(N2CCOCC2)cc1 | 60.6% |
| Cn1c(O)c(N=Nc2nc(-c3cc4ccccc4oc3=O)cs2)c2cc(Br)ccc21 | 35.4% |
| O=c1nc(-c2ccccc2)cc(-c2cc3ccccc3nc2Cl)[nH]1 | 39.1% |
| C/C(=N\NC(N)=S)c1ccc(Nc2nc(SC(C)C)nc(-c3ccccc3)c2C#N)cc1 | 58.3% |
| COc1ccc(/C=C/C(=O)c2ccc(N3CCN(C)CC3)cc2)c(C(F)(F)F)c1 | 55.6% |
| Nc1n[nH]c2cccc(C#Cc3cccc(NC(=O)Nc4cc(C(F)(F)F)cc(C(F)(F)F)c4)c3)c12 | -25.4% (active) |
| O=C(Nc1ccc(Cl)c([N+](=O)[O-])c1)Nc1ccc(Cl)c([N+](=O)[O-])c1 | 4.21% (active) |
| O=C(Nc1nc2ccc([N+](=O)[O-])cc2s1)Nc1cc(Cl)ccc1I | -3.53% (active) |
| O=C1CCC(N2Cc3cc(NC(=O)COc4ccccc4)ccc3C2=O)C(=O)N1 (centres undefined) | 91.9% |
| O=C(c1ccc(-n2c(=O)[nH]c3ccccc3c2=O)cc1)N1CCOCC1 | 103% |
| CN1CCc2c(sc3ncnc(N/N=C/c4cn(-c5ccccc5)nc4-c4ccc(Cl)cc4)c23)C1 | 21.7% |
| C=CC(=O)Nc1ccc(C(=O)/C=C/c2ccc(N(C)CCF)cc2)c(O)c1 | -68.6% (active) |

What follows are molecules tested on CAKI-1 renal in the same assay as above. Settings: 10 µM.

| Compound | growth |
| --- | --- |
| Cc1ccc(F)cc1N/C=c1\s/c(=C(\C#N)C(=O)Nc2ccccc2)n(-c2ccccc2)c1=O | 19.8% |
| COc1ccc([C@H]2C(C(=O)c3ccc(Cl)cc3)C3(N[C@@H]2c2ccccc2)C(=O)Nc2ccc(Cl)cc23)cc1 (some centres undefined) | 4.6% (active) |
| O=C1Nc2cc(-c3ccc(NC(=O)c4cccc([N+](=O)[O-])c4)cc3)ccc2/C1=C/c1ccc[nH]1 | 97.8% |
| CCCn1c(=O)c2[nH]c(-c3ccc(OCc4nc5ccc(F)cc5[nH]4)cc3)nc2n(CCC)c1=O | 6.55% (active) |
| CCCS(=O)(=O)c1oc(-c2ccc(F)cc2)nc1S(=O)(=O)c1ccc(F)cc1 | -92.2% (active) |
| O=C(CSc1nnc(-c2c[nH]c3ccccc23)n1-c1ccccc1)Nc1ccc(C(=O)/C=C/c2ccc(Br)cc2)cc1 | 76% |
| CCOC(=O)C1=C(N)N(c2ccc(Cl)cc2)C2=C(C(=O)CC(C)(C)C2)C1c1ccc(N2CCOCC2)cc1 (centres undefined) | 86.7% |
| COc1ccc2[nH]cc(/C=N/Nc3ccc(Br)cn3)c2c1 | 30.9% |
| O/N=C(\CSc1nnc(-c2c[nH]c3ccccc23)n1-c1ccccc1)c1ccc(Cl)cc1 | -10.7% (active) |
| COc1ccc2[nH]c(O)c(N=NC(=O)COc3ccc(NC(=O)Nc4ccc(Cl)c(Cl)c4)cc3)c2c1 | 60.7% |
| C=C1CC[C@H](C(=C)C)[C@H]2C=C(C)C(=O)C3=C(C(=O)[C@@](C)(O)C3)[C@H]12 | -78.9% (active) |
| O=S(=O)(Nc1ncccn1)c1ccc(-n2c(-c3ccccc3)nc(-c3ccccc3)c2-c2ccccc2)cc1 | 84.2% |
| COc1cccc(/C=C2\N=C(C)N(CCc3ccc(S(N)(=O)=O)cc3)C2=O)c1 | 78.8% |
| CN(C)c1ccc(/C=C/C(=O)c2ccc(NC(=O)CN3C(=O)NC(C)(c4ccccc4)C3=O)cc2)cc1 (centres undefined) | 66.4% |
| O=C(O)CCCCCCCCCCN1C(=O)/C(=C/c2cnc(-c3ccccc3)s2)SC1=S | 61.6% |
| COc1ccc(-c2ccc(/C=N/NC(=O)c3[nH]c4ccc(Br)cc4c3-c3ccccc3)s2)cc1 | 94.8% |
| O=C1N/C(=N\c2nccs2)S/C1=C\c1cccs1 | 20.2% |
| O=C(CNc1nc(-c2ccccc2)cs1)Nc1ccccc1 | 5.53% (active) |
| COc1cc2c3c(n(CCCNC(C)C)c(=O)c2cc1OC)-c1nc2c(cc1C3=O)OCO2 | 13.7% |

| Compound | growth |
| --- | --- |
| Cc1cccc(-c2nc(Nc3ccccc3C(=O)O)c3ccccc3n2)c1 | 52.4% |
| Oc1ccc(/C=C2\CCCc3cc4ccc(O)cc4[o+]c32)c(O)c1 | 40.2% |
| N#Cc1ccc(-c2nn(-c3ccc(C(=O)O)cc3)cc2CNc2ccc(Cl)cc2)cc1 | 71.2% |
| COc1ccc2nc(Cl)c(-c3cc(-c4ccccc4)nc(=S)[nH]3)cc2c1 | 56.9% |
| Cc1ccc(NC(=O)c2ccc(-n3c(=O)[nH]c4ccccc4c3=O)cc2)cc1 | 88.4% |
| Nc1nc(Nc2ccc(Cl)cc2)n(Cc2cccc(Br)c2)n1 | 3.07% (active) |
| O=C(CN1CCN(c2ncnc3c2cnn3-c2ccccc2)CC1)Nc1nncs1 | -95.7% (active) |
| O=c1c2ccccc2nc(COc2ccccc2)n1/N=C/c1ccc(N2CCOCC2)cc1 | 51.9% |
| Cn1c(O)c(N=Nc2nc(-c3cc4ccccc4oc3=O)cs2)c2cc(Br)ccc21 | 75.7% |
| O=c1nc(-c2ccccc2)cc(-c2cc3ccccc3nc2Cl)[nH]1 | 56.6% |
| C/C(=N\NC(N)=S)c1ccc(Nc2nc(SC(C)C)nc(-c3ccccc3)c2C#N)cc1 | 74.6% |
| COc1ccc(/C=C/C(=O)c2ccc(N3CCN(C)CC3)cc2)c(C(F)(F)F)c1 | 41.4% |
| Nc1n[nH]c2cccc(C#Cc3cccc(NC(=O)Nc4cc(C(F)(F)F)cc(C(F)(F)F)c4)c3)c12 | -15.6% (active) |
| O=C(Nc1ccc(Cl)c([N+](=O)[O-])c1)Nc1ccc(Cl)c([N+](=O)[O-])c1 | 8.32% (active) |
| O=C(Nc1nc2ccc([N+](=O)[O-])cc2s1)Nc1cc(Cl)ccc1I | -24.7% (active) |
| O=C1CCC(N2Cc3cc(NC(=O)COc4ccccc4)ccc3C2=O)C(=O)N1 (centres undefined) | 92.3% |
| O=C(c1ccc(-n2c(=O)[nH]c3ccccc3c2=O)cc1)N1CCOCC1 | 89% |
| CN1CCc2c(sc3ncnc(N/N=C/c4cn(-c5ccccc5)nc4-c4ccc(Cl)cc4)c23)C1 | 23.8% |
| C=CC(=O)Nc1ccc(C(=O)/C=C/c2ccc(N(C)CCF)cc2)c(O)c1 | -90.8% (active) |
